High-throughput results (PubChem BioAssay)
Shown is part of a subset that was picked to be rich in hits.
NTMT1 inh: NTMT1 methyltransferase inhibition; NTMT1 MTase-Glo SAH luminescence, purified enzyme; actives 2.5% (n = 59,000); Q9BV86; Potency, µM (top dose mostly 114 µM), without a hit: at the highest dose activity change, negative = inhibition, most hits filed as inhibitors; AID 1645870;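 further: potency means the concentration at half of the fitted maximal effect; plate controls were DMSO vehicle for no effect and no enzyme for full effect; nearly all actives have a fitted effect of over 65% in size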
HTT-AS promoter: HTT-AS promoter activation; AID 1508624; Potency, µM (top dose mostly 57.5 µM), for inactives: top-dose activity change, positive = activation, most hits filed as activators; HEK293 HTT-AS promoter firefly luciferase reporter, 24 h; response scale: percent change from vehicle, -100% = no light; actives 0.24% (n = 48,000); further: potency means the concentration at half of the fitted maximal effect; nearly all actives have a fitted effect of over 55% in size
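HEK293 Fluc reporter, 2,500 cells/well, 24 h pre-culture; cpds up to 57.5 uM final, 24 h 37 degrees C; Dual-Glo, 10 min RT; normalized vehicle = 0%, zero RLU = -100%.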
TSG101-PTAP inh: inhibitors of HIV-1 PTAP binding to human TSG101, validation. Q99816. Fluorescence polarization, FITC-PTAP peptide/Tsg101, 20 min. Potency, µM (doses to about 115 µM), usual class: inhibitors. 44,000 tested, under 10 active. AID 1347069; further: potency means the concentration at half of the fitted maximal effect; 0% is about no effect
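Compounds pinned into 10 uM Tsg101 binding domain, then 50 nM FITC-PTAP peptide added in pH 7.5 HEPES buffer; FP read after 20 min, room temperature. Total S+P intensity flags fluorescent compounds; active cut-off <25 µM, efficacy <60%.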
B2AR arrestin ag: ADRB2 beta-arrestin recruitment. HTLA Tango cells, beta-arrestin recruitment, luciferase luminescence, 18 h. Potency, µM (highest dose often 46.1 µM), most hits filed as activators. P07550. 44,000 tested, under 10 active;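 further: potency means the concentration at half of the fitted maximal effect; 0% = DMSO and full agonism = EC100 isoproterenol or metaproterenol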
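Tango cell line, 1% FBS DMEM; cpd titration up to 46 microM; 18 hr, 37 degrees C, 5% CO2. Luciferin/ATP substrate mix added, 15 min RT, luminescence. %Activity, CRC fitting, curve-class categorization.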
GALK inhibitor: GALK (human) enzyme inhibition; P51570; recombinant GALK, Kinase-Glo ATP luminescence, 1 h; Potency, µM (highest dose often 57.5 µM), for the others: top-dose activity, negative = inhibition, most hits filed as inhibitors; 44,000 tested, under 10 active;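 further: plate controls were full GALK reaction for no effect and reaction lacking GALK for full effect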
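Luminescent ATP-depletion readout (Kinase-Glo Plus) after 1 h room-temperature incubation of human GALK (5 nM) with galactose 100 µM and ATP 35 µM, pH 8.0 HEPES/Mg2+ buffer; compounds tested in qHTS format.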
HTT prom inh: inhibitors of huntingtin promoter activity; HEK293 HTT promoter firefly luciferase reporter, 24 h; actives 0.93% (n = 48,000); AID 1508623; Potency, µM (titrated, usually from 57.5 µM), inactives show at the top dose activity change, negative = inhibition, most hits filed as inhibitors; further: potency means the concentration at half of the fitted maximal effect; nearly all actives have a fitted effect of over 50% in size
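Firefly luciferase signal from promoter-reporter HEK293 cells was scaled between vehicle (0%) and zero RLU (-100%). Compounds were tested at final concentrations of up to 57.5 uM over 24 h at 37 degrees C. PTC124 at 50 uM final served as control inhibitor.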
CLK4 inh-1: inhibits human CLK4 kinase in Kinase-Glo confirmation; recombinant Clk4, Kinase-Glo ATP luminescence, 4.5 h; AID 493204; shares compounds with NTMT1 inh; Potency, µM (highest dose often 76.9 µM), for the others: top-dose activity, negative = inhibition, hits mostly inhibitors; actives 90% (n = 90)
Target sequence (Q9HAZ1 whole entry, looked up): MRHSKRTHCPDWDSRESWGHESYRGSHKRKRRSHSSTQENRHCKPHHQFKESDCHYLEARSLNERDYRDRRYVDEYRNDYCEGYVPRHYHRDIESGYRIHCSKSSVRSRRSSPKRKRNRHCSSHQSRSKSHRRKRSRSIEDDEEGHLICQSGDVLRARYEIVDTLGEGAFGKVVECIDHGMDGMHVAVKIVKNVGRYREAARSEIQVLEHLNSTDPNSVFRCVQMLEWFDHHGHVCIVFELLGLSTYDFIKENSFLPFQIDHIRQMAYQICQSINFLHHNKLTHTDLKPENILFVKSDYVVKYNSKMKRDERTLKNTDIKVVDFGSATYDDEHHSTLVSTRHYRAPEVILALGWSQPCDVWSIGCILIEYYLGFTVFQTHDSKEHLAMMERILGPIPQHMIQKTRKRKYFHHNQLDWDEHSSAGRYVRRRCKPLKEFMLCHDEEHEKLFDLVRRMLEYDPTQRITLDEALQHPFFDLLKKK
CLK4 inh-2: inhibitors of human CLK4 kinase, SAR round 2. shares compounds with NTMT1 inh. Reaction Biology kinase assay, 10 uM ATP. Potency, µM, most hits filed as inhibitors. actives 100% (n = 65). AID 504421; calls by dose curve
DYRK1A RBC: DYRK1A kinase inhibition; shares compounds with NTMT1 inh; Reaction Biology kinase assay, 10 uM ATP; Potency, µM, most hits filed as inhibitors; actives 90% (n = 65); AID 504424;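 active means compounds that showed inhibition of Dyrk1a and received a fitted potency; inactive means compounds that showed no inhibition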
CLK2 inh: CLK2 kinase inhibition. shares compounds with NTMT1 inh. Reaction Biology kinase assay, 10 uM ATP. Potency, µM, most hits filed as inhibitors. actives 90% (n = 65). AID 504427;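 active means compound that inhibits Clk2 kinase in the dose series, with an IC50 potency reported; inactive means no inhibition seen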
CLK3 RBC: CLK3 kinase inhibition; recombinant CLK3 kinase assay, 10 uM ATP; shares compounds with NTMT1 inh; Potency, µM, hits mostly inhibitors; actives 40% (n = 65);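 active means compounds that inhibited Clk3 enough in the ten-dose series to give a half-maximal potency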
DYRK1B inh: DYRK1B kinase inhibition; shares compounds with NTMT1 inh; Recombinant Dyrk1b kinase assay, 10 uM ATP; Potency, µM, most hits filed as inhibitors; actives 80% (n = 65);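 active means compounds whose dose response shows an inhibitor phenotype against the kinase Dyrk1b; inactive means compounds showing no inhibitor phenotype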
CLK1 inh: inhibitors of human CLK1 kinase; shares compounds with NTMT1 inh; recombinant Clk1 kinase assay, 10 uM ATP; Potency, µM, actives largely listed as inhibitors; actives 90% (n = 65); AID 504430;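 active means compounds that block the splicing kinase Clk1 enough to give a fitted half-inhibition concentration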
Sfp qHTS opt: Sfp PPTase inhibition, chemistry optimization; purified Sfp PPTase enzyme activity, qHTS; Potency, µM (series often up to 114 µM), inactives show top-dose activity change, negative = inhibition, actives largely listed as inhibitors; actives 78% (n = 230); shares compounds with NTMT1 inh; AID 540350
HM489 growth: reduces growth of B. subtilis HM489 strain. actives 50% (n = 220). shares compounds with NTMT1 inh. B. subtilis HM489 (acpS-) growth, BacTiter-Glo, 5 h. Potency, µM (series often up to 114 µM), inactives show at the highest dose activity change, negative = inhibition, actives largely listed as inhibitors
Sfp gel opt: inhibits B. subtilis Sfp PPTase in gel assay. shares compounds with NTMT1 inh. purified Sfp PPTase, gel-based product detection. Potency, µM (titrated, usually from 250 µM), for inactives: at the top dose activity change, negative = inhibition, actives largely listed as inhibitors. actives 54% (n = 220). AID 540355
Sfp SAR2: Sfp phosphopantetheinyl transferase inhibition, SAR round 2; purified Sfp enzyme, PPTase activity, qHTS; shares compounds with NTMT1 inh; actives 87% (n = 230); AID 602370; Potency, µM (series often up to 57.1 µM), for inactives: top-dose activity change, negative = inhibition, most hits filed as inhibitors
HSD17B4 inh: HSD17B4 (human) inhibition, HPGD counter-screen. shares compounds with NTMT1 inh. purified HSD17B4, estradiol/NAD+, NADH fluorescence. Potency, µM (top dose mostly 57.1 µM), without a hit: top-dose activity change, negative = inhibition, usual class: inhibitors. actives 10% (n = 230)
ALDH1A1 inh: counter-screen for HPGD inhibitors: human ALDH1A1 inhibition. AID 743195. recombinant ALDH1A1, NADH fluorescence, propionaldehyde/NAD+. shares compounds with NTMT1 inh. Potency, µM (series often up to 57.1 µM), without a hit: at the highest dose activity change, negative = inhibition, usual class: inhibitors. actives 93% (n = 230)
NNMT counter: human NNMT inhibition, NTMT1 counter-screen; NNMT MTase-Glo luminescence, SAH detection; shares compounds with NTMT1 inh; Potency, µM (highest dose often 57.1 µM), inactives show at the highest dose activity, negative = inhibition, actives largely listed as inhibitors; actives 10% (n = 120)
Target sequence (P40261 whole entry, looked up): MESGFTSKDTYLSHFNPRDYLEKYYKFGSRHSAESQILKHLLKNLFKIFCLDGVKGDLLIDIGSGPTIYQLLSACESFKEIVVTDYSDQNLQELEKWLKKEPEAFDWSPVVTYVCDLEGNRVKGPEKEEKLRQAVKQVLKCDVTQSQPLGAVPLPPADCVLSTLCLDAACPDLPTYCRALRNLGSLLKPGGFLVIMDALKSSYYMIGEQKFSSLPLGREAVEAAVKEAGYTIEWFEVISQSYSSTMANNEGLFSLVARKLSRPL
* = called active by the depositor; i = inactive; ? = inconclusive; · = no result shown; [ ] = dose if it differs, or a comment. Unless noted, the call rests on the fitted dose curve; in most records, active means well fitted curve in the direction sought with a large enough effect; inconclusive means small, poorly fitted or top-dose-only effect, or another doubt; inactive means no such curve, though single readings can be large; an effect the other way counts as inactive or inconclusive.

SMILES	NTMT1 inh	HTT-AS promoter	TSG101-PTAP inh	B2AR arrestin ag	GALK inhibitor	HTT prom inh	Sfp qHTS opt	HM489 growth	Sfp gel opt	Sfp SAR2	HSD17B4 inh	ALDH1A1 inh	others
C[C@]12CC[C@@H]3c4ccc(O)c(O)c4CC[C@H]3[C@@H]1CCC2=O	28.2µM*	·	·	·	·	·	·	·	·	·	·	·	NNMT counter=35.5µM*
COc1ccnc(NC(=S)N2CCN(c3cccc(C(F)(F)F)n3)CC2)c1	?	·	·	·	·	·	46.9µM*	-15.1%	?	5.76µM*	23.8%	8.57µM*
Cc1ccnc(NC(=S)N2CCN(c3ccc(Cl)cc3Cl)CC2)c1	?	·	·	·	·	·	1.87µM*	8.35µM*	12.6µM*	0.73µM*	-18.2%	5.41µM*
S=C(Nc1cc(Cl)ccn1)N1CCN(c2ccc3ccccc3n2)CC1	?	·	·	·	·	·	?	26.4µM*	?	7.25µM*	-23.4%	i
CN(C)c1ccc(C(CNS(=O)(=O)c2ccc(F)cc2)N2CCOCC2)cc1 (stereo not given)	-1.0%	-22.9%	i	?	-1.3%	-17.1%	·	·	·	·	·	·
Cc1cc(C)nc(NC(=S)N2CCN(Cc3c(F)cccc3Cl)CC2)c1	-19.2%[57.5 µM]	·	·	·	·	·	8.35µM*	-22.8%	-42.4%	?	-12.0%	10.8µM*
C[C@@H](O)c1ccc(-c2ccc3ncnc(NCc4cccs4)c3c2)o1	-10.1%[57.5 µM]	·	·	·	·	·	·	·	·	·	·	·	CLK4 inh-1=1.46µM*
Cn1nccc1Nc1nccc(-c2cc3c(s2)C(C)(C)N(CCN2CCOCC2)C3=O)n1	2.6%	·	·	·	·	·	·	·	·	·	·	·
CC(C)NCCCn1c(Sc2cc(Cl)cc(Cl)c2)nc2c(N)ncnc21	-17.6%	·	·	·	·	·	·	·	·	·	·	·
Cc1csc(CNc2ncnc3ccc(-c4ccc(C(C)O)o4)cc23)n1 (stereo not given)	?	·	·	·	·	·	·	·	·	·	·	·	CLK4 inh-1=1.04µM*
COC(=O)C1C(CC(C)=O)C=CC(O)C12Oc1cc(C)cc(O)c1C2=O (stereo not given)	-1.8%[29.8 µM]	·	·	·	·	·	·	·	·	·	·	·
O=Cc1ccc(-c2ccc3ncnc(NCc4cccs4)c3c2)o1	?	·	·	·	·	·	·	·	·	·	·	·	CLK4 inh-1=26µM*
CCC1C(=O)N(C)c2cnc(Nc3ccc(C(=O)NC4CCN(C)CC4)cc3OC)nc2N1C1CCCC1 (stereo not given)	12.6µM*	·	·	·	·	·	·	·	·	·	·	·	NNMT counter=?
Cc1cc(C)c2c(N)c(C(=O)NCc3ccc(Cl)cc3)sc2n1	-10.4%[57.5 µM]	·	·	·	·	·	·	·	·	·	·	·	NNMT counter=-7.6%
Cc1ccnc(NC(=S)N2CCNCC2)c1	?	·	·	·	·	·	3.8%	?	-51.6%	14.5µM*	9.7%	27.1µM*
OCc1ccc(-c2ccc3ncnc(N4CCOCC4)c3c2)o1	-14.1%	·	·	·	·	·	·	·	·	·	·	·	CLK4 inh-1=0.519µM*;CLK4 inh-2=1.15*;DYRK1A RBC=14.7µM*;CLK2 inh=14.2µM*;CLK3 RBC=i;DYRK1B inh=15µM*;CLK1 inh=5.35µM*
CC(=O)OC1CC(C)(C(=O)O)CC2C3=CC(=O)C4C5(C)CCC(OC6OC(C(=O)O)C(O)C(O)C6OC6OC(C(=O)O)C(O)C(O)C6O)C(C)(C)C5CCC4(C)C3(C)CCC12C (stereo not given)	7.8%[12.6 µM]	·	·	·	·	·	·	·	·	·	·	·
C/C=C/C[C@@H](C)[C@@H](O)[C@H]1C(=O)N[C@@H](CC)C(=O)N(C)CC(=O)N(C)[C@@H](CC(C)C)C(=O)N[C@@H](C(C)C)C(=O)N(C)[C@@H](CC(C)C)C(=O)N[C@@H](C)C(=O)N[C@H](C)C(=O)N(C)[C@@H](CC(C)C)C(=O)N(C)[C@@H](CC(C)C)C(=O)N(C)[C@H](C(C)C)C(=O)N1C	1.8%[29.8 µM]	·	·	·	·	·	·	·	·	·	·	·
Cc1ccc2nc3sc(C(=O)N4CCCCC4)cc3cc2c1	0.3%[57.5 µM]	·	·	·	·	·	·	·	·	·	·	·
COc1ccc(N2CCN(C(=O)Cc3coc4ccc(C)cc34)CC2)cc1	15.5%	0.6%	i	i	0.2%	20.8%	·	·	·	·	·	·
COc1cc2c3c(n(CCCN4CCOCC4)c(=O)c2cc1OC)-c1cc2c(cc1C3=O)OCO2	8.7%	·	·	·	·	·	·	·	·	·	·	·
CCc1ccc(CNC(=O)c2c(C)oc3ncnc(N4CCOCC4)c23)cc1	2.2%	-30.0%	i	i	2.3%	?	·	·	·	·	·	·
